High-throughput results deposited in PubChem by National Center for Advancing Translational Sciences (NCATS).
An excerpt weighted towards active compounds, which were near 3.9% of everything screened.
p53null 39C tox = p53 null cell cytotoxicity, nonpermissive temperature; H1299 p53-null (neo) cells, 39C, ATPlite viability, 24 h; Potency, µM (doses to about 46.1 µM), actives largely listed as cytotoxic; 55,000 tested, 0.97% active; AID 904; note: nearly all actives have a fitted effect of over 50% in size
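Concentration-response (up to 46 uM) was run for 24 h at the nonpermissive 39C on H1299-p53A138V or H1299-neo cells. ATP content was measured with ATPlite luminescence. AC50 values were Hill-modeled after normalizing between DMSO and 100 uM tamoxifen killing.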
FH mod = Identification of activators of human fumarate hydratase by quantitative high-throughput screening; AID 1347055, 2019; Potency, µM (doses to about 79.9 µM), actives largely listed as inhibitors; 54,000 tested, 0.22% active; FH coupled MDH/diaphorase resazurin fluorescence, 15 min; note: the screen sought activators but most active calls are inhibition curves; nearly all actives have a fitted effect of over 45% in size
GPR32 ag = agonists of human resolvin D1 receptor DRV1 (GPR32). 48,000 tested, 2.5% active. activation, % at 76.9 µM. AID 1346428. CHO-K1 GPR32 beta-arrestin PathHunter luminescence, 90 min; zero percent set by DMSO-only wells;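 active = activation of at least 60% and not above a set upper limit, about 1 call in 100 departs from these limits; inconclusive = activation of 40% to 60%, or above that upper limit; inactive = activation under 40%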
Target sequence (O75388 whole entry, looked up): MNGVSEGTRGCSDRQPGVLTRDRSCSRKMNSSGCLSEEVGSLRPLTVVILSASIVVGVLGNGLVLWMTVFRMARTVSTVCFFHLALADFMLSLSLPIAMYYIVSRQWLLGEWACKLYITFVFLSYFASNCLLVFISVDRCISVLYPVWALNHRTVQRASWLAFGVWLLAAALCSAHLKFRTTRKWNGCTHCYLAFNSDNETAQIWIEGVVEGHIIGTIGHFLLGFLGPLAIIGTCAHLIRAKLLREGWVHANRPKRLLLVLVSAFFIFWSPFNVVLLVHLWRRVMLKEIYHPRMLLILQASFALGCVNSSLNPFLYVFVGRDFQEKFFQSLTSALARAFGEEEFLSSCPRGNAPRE
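Step 1: seed CHO-K1 GPR32 beta-arrestin cells, 2,500/well, overnight at 37 °C. Step 2: add compounds, 90 min at 37 °C. Step 3: detection reagent, 1 h ambient, then luminescence.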
p53null 32C tox = kills p53 null cells at the permissive temperature | H1299-neo p53 null cells, ATP luminescence, 24 h, 32C | Potency, µM (top dose mostly 46.1 µM), hits mostly cytotoxic | 55,000 tested, 0.62% active; note: nearly all actives have a fitted effect of over 55% in size
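AC50 values derive from Hill modelling of qHTS concentration-response data (up to 46 uM) in H1299-neo cells. Cells were treated 24 h at 32C following overnight attachment at 37C; viability was read as cellular ATP.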
GALC G270D act = galactocerebrosidase G270D activity enhancement, cell-based; 45,000 tested, 0.1% active; 145M-Twi-hGALC-G270D cells (Twitcher mouse brain line with human GALC G270D), HMU-beta-Gal fluorescence, 48 h; AID 1159614; Potency, µM (series often up to 57.5 µM), hits mostly activators; P54803; note: nearly all actives have a fitted effect of over 65% in size
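Mutant human GALC (G270D), stably expressed in a Twitcher mouse brain cell line lacking endogenous GALC, is measured in live-treated cells via 6-hexadecanoylamino-4-methylumbelliferyl-β-galactoside hydrolysis (0.1 mM final, pH 5.2) with fluorescent detection.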
NTMT1 inhibitor = blocks human N-terminal methyltransferase 1 activity. Q9BV86. NTMT1 MTase-Glo SAH luminescence, purified enzyme. Potency, µM (highest dose often 114 µM), most hits filed as inhibitors. 59,000 tested, 2.5% active; note: nearly all actives have a fitted effect of over 65% in size
Target sequence (Q9BV86 whole entry, looked up): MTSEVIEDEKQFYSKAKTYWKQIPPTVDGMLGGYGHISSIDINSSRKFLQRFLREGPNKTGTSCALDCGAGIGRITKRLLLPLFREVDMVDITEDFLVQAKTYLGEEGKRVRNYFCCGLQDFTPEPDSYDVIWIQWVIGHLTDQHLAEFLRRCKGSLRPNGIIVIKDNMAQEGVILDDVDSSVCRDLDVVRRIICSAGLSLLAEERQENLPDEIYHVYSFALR
Numbers stand for hits; i = inactive; ? = inconclusive; nt = no result shown; ! = not confirmed by another sample; [ ] = another dose, or the depositor's remark. Unless noted, calls come from the whole dose curve; as a rule, active = well fitted curve in the direction sought with a large enough effect; inconclusive = small, poorly fitted or top-dose-only effect, or another doubt; inactive = no such curve, though single readings can be large; an effect the other way counts as inactive or inconclusive.

SMILES	p53null 39C tox	FH mod	GPR32 ag	p53null 32C tox	GALC G270D act	NTMT1 inhibitor
N#Cc1cccc(-c2ccc(NC(=O)c3cccs3)cn2)c1	nt	nt	nt	nt	nt	i
Cc1cc(NS(=O)(=O)c2ccc(NC(=O)Cc3cccc(Cl)c3)cc2)no1	nt	nt	nt	nt	nt	i
NC1(c2ccc(-c3nc4ccn5c(=O)[nH]nc5c4cc3-c3ccccc3)cc2)CCC1	nt	i	i	nt	i	50.1µM!
COc1cc(CNCCSc2nnnn2C)ccc1OCc1ccccc1C	i	i	73	i	i	?
COc1ccc(-n2ncc3c(N4CCCCC4)ncnc32)cc1	4µM	nt	nt	2.5µM	nt	nt
Cc1ccc(-c2cc(C(=O)Nc3ccc(-n4cncn4)cc3)c3ccccc3n2)cc1C	nt	nt	nt	nt	nt	i
CCOc1ccc(-c2nn3ncccc3c2-c2ccc(S(C)(=O)=O)cc2)cc1	nt	i	nt	nt	nt	i
c1cn2cc(-c3ccc4cn[nH]c4c3)nc(Nc3ccc(N4CCOCC4)cc3)c2n1	nt	i	nt	nt	nt	20µM
CCCCN(CC)CCNC(=O)c1cc2c(-c3ccc(Cl)cc3)nn(C)c2s1	15.8µM	i	i	?	i	?
Cc1ccc(SCC(=O)Nc2ccc3oc(-c4cccc(C)c4)nc3c2)cc1	i	?	i	i	i	i
COc1ccc2cc1Oc1cc3c(cc1OC)CC[N+](C)(C)[C@H]3Cc1ccc(cc1)Oc1c(OC)c(OC)cc3c1[C@@H](C2)[N+](C)(C)CC3	nt	i	i	nt	i	12.6µM
Cc1ccc(NC(=O)Nc2nnc(Sc3ncnc4cc(OCCCN5CCOCC5)ccc34)s2)cc1	nt	i	nt	nt	nt	i
COc1ccc(Cl)cc1NC(=O)c1cc2c(=O)n3ccccc3nc2s1	13µM	i	i	i	i	?
C=CCN1C[C@H](C(=O)N(CCCN(C)C)C(=O)NCC)CC2c3cccc4[nH]cc(c34)C[C@H]21 (stereo partly drawn)	nt	nt	nt	nt	nt	i
COc1ccc(C(=O)NCCc2sc(-c3cccc(F)c3)nc2C)cc1	i	i	67	?	i	i
Cc1ccc(-c2cc(-c3ccccc3C)[nH]n2)c(O)c1	i	nt	nt	13µM	nt	nt
O=C(NNc1ncnc2c1cnn2-c1ccccc1)c1ccccc1	i	i	i	i	i	i
Cc1cc(C)c(NC(=O)C2CCN(c3nc4ccccc4n4cccc34)CC2)c(C)c1	?	i	i	i	i	i
Cc1ccc2nc(-c3ccc(NC(=O)c4ccccc4S(C)(=O)=O)cc3)sc2c1	i	i	i	i	i	i
COc1ccc(CC(=O)NCCc2sc(-c3cccc(F)c3)nc2C)cc1	i	i	98	i	i	i
CN(C)CCOc1cc(NS(=O)(=O)c2c(Cl)cc(C(F)(F)F)cc2Cl)ccc1Cl	nt	i	nt	nt	nt	i
COc1cc(-c2oc3ccc(C)cc3c(=O)c2O)cc(OC)c1OC	?	i	i	?	i	i
Cc1cccn2c(=O)cc(COc3cccc(NC(=O)c4ccccc4F)c3)nc12	7.9µM	i	i	i	i	?
Cc1cc(C)cc(C(=O)Nc2ccc(-c3cn4cccnc4n3)cc2)c1	i	i	103	i	i	?
COc1ccc(CC(=O)Nc2ccc(S(=O)(=O)Nc3cc(C)on3)cc2)cc1C	nt	nt	nt	nt	nt	i
SMILES	p53null 39C tox	FH mod	GPR32 ag	p53null 32C tox	GALC G270D act	NTMT1 inhibitor
Cc1nnc(-c2cnn(C)c2N)n1CCCn1ccnc1	nt	nt	nt	nt	nt	i
C[C@H](Oc1cc(-n2cnc3ccc(CN4CCN(C)CC4)cc32)sc1C(N)=O)c1ccccc1C(F)(F)F	nt	i	nt	nt	nt	25µM
Cn1cc(-c2cc3n(n2)CCC(=O)N3CCCC(=O)Nc2ccccc2Cl)c2ccccc21	i	i	60	?	i	i
COc1ccc(-c2nc(C)c(CCNC(=O)Cc3ccc(F)cc3)s2)cc1OC	i	i	i	i	i	i
CN(CCOc1ccc(C[C@H](Nc2ccccc2C(=O)c2ccccc2)C(=O)O)cc1)c1ccccn1	nt	nt	nt	nt	nt	79µM!
C=CC(=O)Nc1cc2c(Nc3ccc(F)c(Cl)c3)ncnc2cc1OCCCN1CCOCC1	nt	i	i	nt	i	11.2µM!
COc1ccc(-c2nc(C)c(CCNC(=O)C(=O)Nc3c(C)cccc3C)s2)cc1OC	i	i	70.0	i	i	i
CC(=O)N[C@@H](CC(=O)O)C(=O)N[C@@H](CCC(=O)O)C(=O)N[C@H](C(=O)N[C@@H](CC(=O)O)C(=O)Nc1ccc2c(C)cc(=O)oc2c1)C(C)C	nt	20µM	nt	nt	nt	i
COc1ccc(OC)c(NC(=O)c2nc(S(=O)(=O)Cc3ccc(F)cc3)ncc2Cl)c1	25µM	i	i	?	i	i
CCOc1ccc(C(=O)Nc2ccc3nc(SCc4ccccc4)sc3c2)cc1	i	i	62.8	i	i	i
CCOC(=O)c1c(C)[nH]c(C)c1S(=O)(=O)N1CCN(c2ccc(Cl)cc2)CC1	i	i	68.0	i	i	i
Cc1ccc(C2C=C(c3ccc(Cl)cc3)Nc3nc(NC(=O)c4ccco4)nn32)cc1 (stereo not drawn)	i	i	108	i	i	i
CCOc1ccc(CCNC(=O)c2ccccc2)cc1OCC	nt	nt	nt	nt	nt	i
CNCCCOc1cc(F)c(-c2c(Cl)nc3ncnn3c2N[C@@H](C)C(F)(F)F)c(F)c1	nt	nt	nt	nt	nt	28.2µM
COc1ccc(CC(=O)NCCc2sc(-c3ccc(Cl)cc3)nc2C)cc1OC	i	i	91.5	i	i	i
COc1cccc(CNc2ccc(S(=O)(=O)Nc3ccc(C)nc3)cc2)c1O	nt	nt	nt	nt	nt	i
Cc1ccc(OCC(=O)Nc2ccc3nc(SCc4ccccc4)sc3c2)cc1	i	i	i	i	i	i
Cc1cccc(CNC(=O)CN2C(=O)CCn3nc(-c4cn(C)c5ccccc45)cc32)c1	i	i	107	i	i	i
NC(=O)c1cccc2[nH]c(-c3ccc([C@H]4CCCN4)cc3F)nc12	nt	i	nt	nt	nt	44.7µM
CC(=O)Nc1ccc(NC(=O)CCc2c(C)nc3c(c(C)nn3-c3ccc(C)cc3)c2C)cc1	6.3µM	i	i	i	i	i
CC(Cc1ccc(O)c(O)c1)(NN)C(=O)O (stereo not drawn)	nt	i	nt	nt	nt	14µM!
Cc1cc(=O)oc2cc(OCC(=O)Nc3ccc(O)c(C(=O)O)c3)ccc12	i	i	i	i	i	i
O=C(Nc1ccc2nc(SCC(=O)N3CCCC3)sc2c1)c1ccccc1F	?	i	i	i	i	?
Cc1ccc(OCC(=O)Nc2ccc(S(=O)(=O)Nc3cc(C)on3)cc2)c(Br)c1	i	?	?	i	i	i
CCC(=C(c1ccccc1)c1ccc(OCCN(C)C)cc1)c1ccccc1	nt	i	nt	nt	nt	19.2µM
SMILES	p53null 39C tox	FH mod	GPR32 ag	p53null 32C tox	GALC G270D act	NTMT1 inhibitor
CC(C)OCCCNC(=O)c1cc2c(-c3ccc(Cl)cc3)nn(C)c2s1	i	?	i	i	i	?
Cc1cccc2c(C(=O)O)cc(Cl)nc12	nt	nt	nt	nt	nt	i
O=C(Nc1ccc(NC(=O)c2ccco2)nc1)c1cccnc1	?	nt	nt	12.6µM	nt	nt
CCn1c(=O)c2cc(C(=O)NCCCN(C)Cc3ccccc3)sc2c2ccccc21	?	?	i	i	i	?
CCc1nnc2sc(-c3ccc(C)c(NC(=O)c4ccc(-c5cccc(Cl)c5)o4)c3)nn12	nt	nt	nt	nt	nt	i
O=C(CN1C(=O)N/C(=C\c2cn(-c3cccc(C(=O)O)c3)cn2)C1=O)Nc1ccccc1Cl	nt	nt	nt	nt	nt	i
CO[C@H]1/C=C/C=C/C=C/C[C@H](OC(=O)[C@@H](C)NC(=O)C2CCCCC2)[C@H](C)[C@@H](O)/C(C)=C/CCc2cc(O)cc(c2)NC(=O)C1	nt	i	nt	nt	nt	i[12.6 µM]
